Paper PMC4552634, “A New Set of Chemical Starting Points with Plasmodium falciparum Transmission-Blocking Potential for Antimalarial Drug Discovery” (PLoS ONE, 2015)
Like-named read-outs stand apart in the source and are kept apart here. Hit rate of the full screen: of about 13,000 compounds, about 3,200 (25%) showed an effect of 50% or more. The list shows a part of the results.

Test system: P. falciparum stage V gametocytes
Set-up: BacTiter-Glo ATP luminescence viability of purified stage V gametocytes in 384-well plates, per cent inhibition versus DMSO
Conditions: 48 h, 5 µM, inhibitor

Compound | % Inhibition | % Inhibition (% Inhibition)
O=C(Nc1ccccc1)N(Cc1cccc(-c2ccc(CNCCc3ccccc3)cc2)c1)C1CCN(Cc2ccccc2)CC1 [TCMDC-140588] | 106.9% | 
O=C(/C=C/c1ccc(Cl)c(Cl)c1)NCCCCCN1CCCN(C(=O)Nc2cccc(F)c2)CC1 [TCMDC-135745] | -38.92% | 
Cc1cccc(-c2nn(-c3ccccc3)c3[nH]c(=O)c(CN4CCSCC4)cc23)c1 [TCMDC-124897] | 84.44% | 
CC(CN1CCN(C)CC1)C(=O)Nc1ccc(-c2ccc(-c3nc4ccc(F)cc4[nH]3)cc2)cc1 (stereo not drawn) [TCMDC-136777] | 4.283% | 
O=C(NCCCCN1CCC(c2ccc3c(c2OCCCO)CCCC3)CC1)c1ccc(-c2ccc(C(F)(F)F)cc2)c(CO)c1 [TCMDC-138741] | 72.16% | 
Cc1ccc(NC(=O)c2ccc3ncccc3c2)cc1OC1CCN(Cc2ccc(F)cc2)CC1 [TCMDC-133747] | -16.12% | 
O=C(c1cncc(-c2ccccc2)c1)N(Cc1cncn1Cc1ccccc1F)CC1CC1 [TCMDC-132464] | 14.15% | 
Cc1ccccc1Oc1ccc(Nc2ccnc(Nc3cccc(C(N)=O)c3)n2)cc1C(F)(F)F [TCMDC-138601] | 1.674% | 
O=[N+]([O-])c1ccc(-n2nc(-c3cccnc3)n(Cc3ccco3)c2=S)c(Cl)c1 [TCMDC-135132] | 83.46% | 
c1ccc(-c2ccc3c(Nc4ccc5[nH]ccc5c4)ccnc3c2)nc1 [TCMDC-138200] | 22.33% | 
Cc1ccc2c(=O)cc(CCc3cccc(F)c3F)n(CC(=O)N(Cc3ccc(-c4ccc(C(F)(F)F)cc4)cc3)C3CCN(C)CC3)c2n1 [TCMDC-141317] | 107% | 
CC(=O)c1cccc2cc(C(=O)NC3CCC(CCN4CCc5ccc(C#N)cc5C4)CC3)[nH]c12 (stereo not drawn) [TCMDC-139192] | 14.52% | 
COc1ccc(C2C(C(=O)Nc3ccc4c(c3)OCO4)c3cc(OC)c(OC)cc3C(=O)N2C)cc1 (stereo not drawn) [TCMDC-123593] | 37.81% | 
CCCOc1cc(Cc2cnc(N)nc2N)cc(OC)c1OC [TCMDC-137661] | 3.215% | 
Cc1c2c(nn1-c1ccccc1)C(c1ccccc1)N(c1ccccc1)C2=O (stereo not drawn) [TCMDC-131674] | -2.033% | 
CO/C(=C\C=C\c1cc2cc(Cl)c(Cl)cc2[nH]1)C(=O)NC1CC(C)N(C)C(C)C1 (stereo not drawn) [TCMDC-139085] | -67.29% | 
Cc1c(F)cc(C(=O)NC2CC2)cc1-c1ccc2c(cnn2S(=O)(=O)c2cccs2)c1 [TCMDC-135215] | -11.35% | 
CN(C)Cc1cccc(-c2ccc(NC(=O)c3ccc4c(=O)n(CCN5CCCCC5)cnc4c3)cc2)c1 [TCMDC-132362] | 105.2% | 
c1ccc(CNc2nc(NCCc3cnc[nH]3)nc(NCc3cccc4ccccc34)n2)cc1 [TCMDC-139737] | 1.176% | 
Cc1cc(Nc2ccc(C)c(C)c2)n2nc(C)nc2n1 [TCMDC-124418] | 9.818% | 
CC1CN(c2ccnc3ccc(Sc4ccc(Oc5ccccc5)cc4)cc23)CC(C)N1 (stereo not drawn) [TCMDC-135857] | 94.55% | 
Cc1ccc2c(=O)cc(CCc3cccc(F)c3F)n(CC(=O)N(Cc3ccc(-c4ccc(C(F)(F)F)cc4)cc3)C3CCN(C(C)C)CC3)c2n1 [TCMDC-141318] | 122.6% | 
COCCCNC(=O)[C@H]1CNCCN1C(=O)c1ccccc1 [TCMDC-141239] | -7.699% | 
C#CCNCc1ccc(-c2ccc(-c3nc4cc(C(F)(F)F)ccc4[nH]3)s2)cc1.O=C(O)C(F)(F)F [TCMDC-132805] | -48.9% | 

Compound | % Inhibition | % Inhibition (% Inhibition)
Cc1cccc(C(=O)NCCCN2CCC(NC(=O)/C=C/c3ccc(Cl)c(Cl)c3)CC2)c1 [TCMDC-133355] | -67.88% | 
Cc1cc(Nc2ccc(Cl)c(Cl)c2)n2nc(C)nc2n1 [TCMDC-124417] | -6.756% | 
Nc1ncc(-c2ccc(Br)cc2)c(N)n1 [TCMDC-125524] | -3.505% | 
O=C(Nc1cccc(C(F)(F)F)c1)c1cc([N+](=O)[O-])cc2cn[nH]c12 [TCMDC-125395] | 7.696% | 
Nc1c2c(nc3cc(NC(=O)c4ccc([N+](=O)[O-])cc4)ccc13)CCCC2 [TCMDC-138975] | 103.7% | 
O=C(/C=C/c1ccc(Cl)c(Cl)c1)NCC(CCCN1CCC(c2c[nH]c3ccccc23)CC1)c1ccccc1 (stereo not drawn) [TCMDC-139506] | -7.536% | 
O=C(Nc1ccc(-c2nc3ccccc3[nH]2)cc1)c1ccc(S(=O)(=O)N2CCCCCC2)cc1 [TCMDC-125712] | -20.46% | 
CC(Cc1ccc(SCCSc2ccccc2)cc1)NCC(O)c1cccc(Cl)c1 (stereo not drawn) [TCMDC-131515] | 37.98% | 
Cc1ccc(-c2nnc(-c3ccc(C(=O)NC4CCN(Cc5ccc(C#N)cc5)CC4)cc3)o2)cc1Br [TCMDC-136130] | -28.74% | 
COc1ccc(N2CCN(CCCC/C=C/c3ccc(NC(=O)c4cc(Cl)cc(Cl)c4)cc3)CC2)c(OC)c1 [TCMDC-138219] | 10.07% | 
CCc1cn2c3c(cc(C(=O)N[C@@H](Cc4ccccc4)[C@H](O)CNCc4ccc(C)cc4)cc13)N(C)S(=O)(=O)CC2 [TCMDC-135924] | 11.35% | 
Cc1[nH]c2cc(F)ccc2c1C1=CCN(CCCCC2(C)C(=O)Nc3ccccc32)CC1 (stereo not drawn) [TCMDC-141003] | -43.4% | 
COc1ccc(CNCc2ccccc2)cc1-c1ccc(S(=O)(=O)NCCN2CCCC2)c(F)c1 [TCMDC-132265] | 101.3% | 
CCN(CC)CCN(Cc1ccc(-c2ccc(C(F)(F)F)cc2)cc1)C(=O)Cn1c(CCc2c(F)cccc2F)nc(=O)c2ccccc21 [TCMDC-140950] | 87.94% | 
COc1ccc(-c2cccc(NC(=O)c3cccc(Cl)c3)c2)cc1CN(C)CCN(C)C [TCMDC-132616] | 105.4% | 
CCCCC(=O)Nc1nonc1-c1ccc(OCC)c(OCC)c1 [TCMDC-125071] | 74.8% | 
CCc1cn2c3c(cc(C(=O)N[C@@H](Cc4ccccc4)[C@H](O)CNC(C)(C)CCCC(C)C)cc13)N(C)S(=O)(=O)C2 [TCMDC-135400] | 80.58% | 
Cc1nc2ccc(Nc3nccc(-c4c(-c5cccc(NC(=O)c6c(F)cccc6F)c5)nn5ccccc45)n3)cc2nc1C [TCMDC-135906] | -53.2% | 
CCC[C@@H]([C@@H](CC1CCC(C)CC1)C(=O)N[C@@H](CO)C(=O)Nc1nccs1)N(O)C=O (stereo partly drawn) [TCMDC-138150] | 0.01446% | 
COC(=O)c1ccc(CC(C)NCC(O)c2cccc(Cl)c2Cl)cc1 (stereo not drawn) [TCMDC-131483] | 20.31% | 
CN(C)c1ccc(C=C2SC(=O)NC2=Nc2ccccc2)cc1 [TCMDC-123738] | 34.75% | 
CCOc1cc2ncnc(Nc3ccc(OCc4ccccc4F)c(Cl)c3)c2cc1OCC [TCMDC-131914] | 3.797% | 
COc1ccc2nccc([C@@H](O)CN3CCC(NCc4ccc(OC)c(NC(C)=O)c4)CC3)c2c1 [TCMDC-141564] | -24.43% | 
CC(=O)c1ccc2c(c1)C(NC(=O)c1cccc(Cl)c1Cl)C(CO)C(C)(C)O2 (stereo not drawn) [TCMDC-138988] | -12.37% | 

Compound | % Inhibition | % Inhibition (% Inhibition)
O=C(Nc1ccc(CCNCCCc2ccccc2)cc1)Nc1ccc(Cl)c(Cl)c1 [TCMDC-140703] | 18.38% | 
C/C=C1\CN2CC[C@H]1C[C@H]2[C@H](O)c1ccnc2ccc(OC)cc12 [TCMDC-138074] |  | 4.282%
COc1ccc2cc(C(=O)NC3CCC(CCN4CCc5cc(C#N)ccc5C4)CC3)[nH]c2c1 (stereo not drawn) [TCMDC-139193] | -26.16% | 
CCCCCn1c(Sc2ccc(C#N)c([N+](=O)[O-])c2)nnc1-c1cc(OC)cc(OC)c1 [TCMDC-135588] | -41.27% | 
Cn1nc(-c2ccc(NC(=O)Nc3cc(C(F)(F)F)ccc3F)c(F)c2)c2cnc(NCCCN3CCOCC3)nc21 [TCMDC-141607] | 30.03% | 
O=C(/C=C/c1ccc(Cl)c(Cl)c1)N1CCC(CN2CCC(c3cn(CC(=O)N4CCCCC4)c4ccccc34)CC2)CC1 [TCMDC-134193] | 103% | 
C=CCn1c(Cc2ccccc2)nnc1Sc1ccc(C#N)c([N+](=O)[O-])c1 [TCMDC-135614] | 45.02% | 
O=C(Nc1cccc(CN2CCCN(Cc3ccc(O)cc3)CC2)c1)c1ccc2ccccc2c1 [TCMDC-141857] | 26.89% | 
COc1ccc2nc(N(CCCn3ccnc3)C(=O)C=Cc3cccs3)sc2c1 [TCMDC-124926] | -10.06% | 
O=c1cc(NC[C@H]2CCC[C@@H]2NC2CCCc3c2[nH]c2ccccc32)[nH]c2ccccc12 (stereo partly drawn) [TCMDC-139785] | 10.53% | 
CCOc1cc(C(=O)Nc2ccc3nc(N(CC)CC)cc(C)c3c2)cc(OCC)c1OCC [TCMDC-124008] | -7.565% | 
COc1cc(NC(=O)N2CCc3ccc(OCCN4CCCCC4)cc32)cc(C(F)(F)F)c1 [TCMDC-140249] | 14.65% | 
COCCNCc1ncsc1-c1ccc2c(Nc3ccc(Oc4ccccc4)cc3)ccnc2c1 [TCMDC-138440] | 7.654% | 
COc1ccc(NC(=O)Nc2nc(-c3ccc(Cl)c(C)c3)cs2)cc1N1CCN(C)CC1 [TCMDC-139155] | 8.522% | 
CCOc1cc(C2C(C(=O)OC(C)C)=C(C)NC3=C2C(=O)CC(c2ccc(Cl)cc2)C3)ccc1OC(C)=O (stereo not drawn) [TCMDC-125628] | -56.66% | 
CCCC[C@H](NC(=O)OC(C)(C)C)C(=O)Nc1ccc(Cc2ccc(NC(=O)[C@H](CCCC)NC(=O)OC(C)(C)C)cc2)cc1 [TCMDC-131870] | -71.66% | 
Cc1nc2nc(N)nc(N)c2c(C)c1Cc1ccc([N+](=O)[O-])cc1 [TCMDC-137636] | 77.57% | 
COCc1nc(N)nc(N)c1-c1ccc(Cl)c(Cl)c1 [TCMDC-137373] | -9.797% | 
Cc1ccc(NC(=O)Nc2ccc(Cn3ncc(N4CCCNCC4)c(Cl)c3=O)cc2)cc1 [TCMDC-133332] | 5.468% | 
CN(C)CCN(C)Cc1cccc(-c2ccc3c(Nc4ccc(F)cc4Cl)ccnc3c2)c1 [TCMDC-138416] | 87.2% | 
Cc1[nH]c(C)c(-c2ccc(-c3ccccc3F)nc2)c(=O)c1Br [TCMDC-135926] | 66.81% | 
Cc1cc(C(=O)CN2C(=O)NC3(CCCc4ccccc43)C2=O)c(C)n1Cc1ccco1 (stereo not drawn) [TCMDC-124502] | 2.781% | 
O=C(NC1CCC(N2CCC(c3ccccc3C(F)(F)F)CC2)CC1)c1cc2ccccc2[nH]1 (stereo not drawn) [TCMDC-132895] | -39.86% | 
CCn1cc(C=C2Oc3c(ccc(O)c3CN3CCCCC3)C2=O)c2cc(OC)ccc21 [TCMDC-124887] | 12.33% | 
